Measurements from PubChem BioAssay AID371 (SRMLSC, 2006).
Out of some 3,300 compounds screened, about 280 (8.5%) were called active. This is one part of a sample in which actives are shown more often than they occur. A number with no mark means an inactive call.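 Rule for the calls: active = mean growth inhibition over the two runs of 50% or more; inactive = mean growth inhibition under 50%.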

Assay: A549 NSCLC cell proliferation inhibitors – ATP luminescence, human non-small cell lung line, primary screen (AID 371);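 note: compound exposure lasted 72 h before the ATP read; 0% = untreated cell signal and 100% = no luminescence left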
Details: at 10 µM, stronger effect = higher value

**Q.** With `Nc1c(C(=O)NCc2ccco2)c2nc3ccccc3nc2n1Cc1ccc(F)cc1` as the compound, how does the growth inhibition read?
**A.** 86.7% (active)

**Q.** With `CC1(C)CC(n2[nH]c(=O)c3c2NC(=O)CSC3c2ccccc2)CCO1` (configuration not stated) as the compound, how does the growth inhibition read?
**A.** 3.92%

**Q.** Which growth inhibition does the source give for `COc1cc2[nH]c(=O)n(-c3cccc(Cl)c3)c(=O)c2cc1OC` here?
**A.** 3.67%

**Q.** For `CCOc1ccc(Cc2c(O)[nH]c(=O)[nH]c2=O)cc1`, which growth inhibition is on record?
**A.** -5.3%

**Q.** Which growth inhibition does the source give for `O=c1c(C=NCCN2CCNCC2)c(O)n(C2CCCCC2)c(=O)n1C1CCCCC1` here?
**A.** 82.3% (active)

**Q.** For `Nc1c(C(=O)NCc2ccco2)c2nc3ccccc3nc2n1CCN1CCCCC1`, which growth inhibition is on record?
**A.** 91.8% (active)

**Q.** For `CCCCCCn1c(O)c(C=Nc2c(C)n(C)n(-c3ccccc3)c2=O)c(=O)[nH]c1=O`, which growth inhibition is on record?
**A.** 6.23%

**Q.** For `O=C(CN1CCN(CCO)CC1)Nc1ccc(Cl)cc1C(=O)c1ccccc1`, which growth inhibition is on record?
**A.** 13.2%

**Q.** With `COC(=O)C(O)(c1c[nH]c2ccccc12)C(F)(F)F` (configuration not stated) as the compound, how does the growth inhibition read?
**A.** 0.63%

**Q.** For `CC1(C)NCCN2C(=O)CSC21` (configuration not stated), which growth inhibition is on record?
**A.** -1.76%

**Q.** Which growth inhibition does the source give for `CC1CCC(C(C)C)C(OP(N)(=O)c2ccccc2)C1` (configuration not stated) here?
**A.** 16.9%

**Q.** For `CC[C@@H](CO)NC(=O)[C@@H]1C=C2c3cccc4c3c(cn4C)C[C@H]2N(C)C1`, which growth inhibition is on record?
**A.** 4.84%

**Q.** For `CCN(CC)c1ccc(N=Cc2c(O)n(-c3cc(OC)ccc3OC)c(=O)[nH]c2=O)cc1`, which growth inhibition is on record?
**A.** 26.8%

**Q.** Which growth inhibition does the source give for `C=CCOC(=O)C1=C(C)OC(N)=C(C#N)C12C(=O)N(CN1CCOCC1)c1ccccc12` (configuration not stated) here?
**A.** 0.76%

**Q.** For `CCCCNC(=O)Nc1ccc(C(O)(C(=O)OCC)C(F)(F)F)cc1` (configuration not stated), which growth inhibition is on record?
**A.** -3.41%

**Q.** Which growth inhibition does the source give for `COc1ccc2c(c1)c(C(=O)O)c(C)n2CC(C)C` here?
**A.** -2.88%

**Q.** For `O=c1[nH]c2ccccc2n1CCCN1CCC(n2c(=O)[nH]c3cc(Cl)ccc32)CC1`, which growth inhibition is on record?
**A.** 6%

**Q.** With `CCOc1ccccc1-n1c(O)c(C=Nc2c(C)n(C)n(-c3ccccc3)c2=O)c(=O)[nH]c1=O` as the compound, how does the growth inhibition read?
**A.** 0.12%

**Q.** Which growth inhibition does the source give for `CCN(CC)CCN=C(C)c1c(O)n(-c2ccccc2OC)c(=O)[nH]c1=O` here?
**A.** -2.11%

**Q.** For `OC(c1ccc(F)cc1)C(c1ccccc1)N1CCOCC1` (configuration not stated), which growth inhibition is on record?
**A.** 7.16%

**Q.** For `O=c1[nH]c(=O)n(Cc2ccco2)c(O)c1C=NCCN1CCOCC1`, which growth inhibition is on record?
**A.** 0.93%

**Q.** With `O=c1[nH]c(=O)n(Cc2ccccc2)c(O)c1C=NCCN1CCNCC1` as the compound, how does the growth inhibition read?
**A.** 4.69%

**Q.** Which growth inhibition does the source give for `CC(=O)OC1N=C(c2ccccc2)c2ccccc2NC1=O` (configuration not stated) here?
**A.** -5.27%

**Q.** With `CNCCc1nc(N)n[nH]1` as the compound, how does the growth inhibition read?
**A.** 1.61%

**Q.** Which growth inhibition does the source give for `CCOCCN1CCC(OC(C)=O)C(C)C1` (configuration not stated) here?
**A.** 1.45%

**Q.** Which growth inhibition does the source give for `C=CCC1(CN2CCCCCC2=O)C(=O)NC(=O)NC1=O` here?
**A.** 2.99%

**Q.** For `O=C(O)CCCc1ccc(N(CCCl)CCCl)cc1`, which growth inhibition is on record?
**A.** 50.8% (active)

**Q.** With `CCCCOCCCn1c(N)c(C(=O)OCCOC)c2nc3ccccc3nc21` as the compound, how does the growth inhibition read?
**A.** 23.4%

**Q.** With `Cc1c(N=Cc2c(O)n(CCc3ccccc3)c(=O)[nH]c2=O)c(=O)n(-c2ccccc2)n1C` as the compound, how does the growth inhibition read?
**A.** 79.2% (active)

**Q.** Which growth inhibition does the source give for `O=C(c1ccco1)C12CN3CN(CN(C3)C1)C2` here?
**A.** -3.02%

**Q.** With `CN(C)CCOC(=O)c1cn(Cc2ccccc2)c2ccccc12` as the compound, how does the growth inhibition read?
**A.** 61.2% (active)

**Q.** Which growth inhibition does the source give for `CCCCCCn1c(O)c(C(C)=NC)c(=O)[nH]c1=O` here?
**A.** 8.94%

**Q.** Which growth inhibition does the source give for `OC1(c2ccc(F)cc2)CCNC1` (configuration not stated) here?
**A.** -3.04%

**Q.** Which growth inhibition does the source give for `O=c1[nH]c(=O)n(CCc2ccccc2)c(O)c1C=NCCN1CCNCC1` here?
**A.** -7.13%

**Q.** For `COc1cccc(-n2c(O)c(C=NCCN3CCOCC3)c(=O)[nH]c2=O)c1`, which growth inhibition is on record?
**A.** -0.53%

**Q.** Which growth inhibition does the source give for `CC1=NOC2(C)Nc3ncnn3C(c3ccccc3)C12` (configuration not stated) here?
**A.** 6.33%

**Q.** For `CCOC(C(=O)OCC(O)CN(CC)CC)(c1ccccc1)c1ccccc1` (configuration not stated), which growth inhibition is on record?
**A.** 15.7%

**Q.** For `CCOC(=O)[C@]1(C#N)[C@@H]2C=CC(C(C)=O)=CN2[C@@H](C(N)=O)[C@@H]1c1ccsc1`, which growth inhibition is on record?
**A.** 3.86%

**Q.** Which growth inhibition does the source give for `COCC(C)OC(=O)c1c(N)n(Cc2ccco2)c2nc3ccccc3nc12` (configuration not stated) here?
**A.** 14%

**Q.** For `O=c1[nH]c2ccccc2n1C1CCN(CCCC(c2ccc(F)cc2)c2ccc(F)cc2)CC1`, which growth inhibition is on record?
**A.** 93% (active)

**Q.** For `CCCCc1nc(N2CCNCC2)c(C#N)c2c1CSC(C)(C)C2`, which growth inhibition is on record?
**A.** 92% (active)

**Q.** With `CC(C)[C@@]1(NC(=O)[C@@H]2C[C@@H]3c4cccc5[nH]cc(c45)C[C@H]3N(C)C2)O[C@@]2(O)[C@@H]3CCCN3C(=O)[C@H](Cc3ccccc3)N2C1=O` as the compound, how does the growth inhibition read?
**A.** 85.1% (active)

**Q.** Which growth inhibition does the source give for `O=C1C2CCN(CC2)[C@@H]1Cc1ccc2ccccc2c1O` here?
**A.** 7.73%

**Q.** Which growth inhibition does the source give for `Nc1ncc(P(=S)(N2CCOCC2)N2CCOCC2)s1` here?
**A.** 0.52%

**Q.** For `CCCCOCCCn1c(N)c(C(=O)OC(C)COC)c2nc3ccccc3nc21` (configuration not stated), which growth inhibition is on record?
**A.** 36.6%

**Q.** Which growth inhibition does the source give for `CN1CCC(OC(=O)C2c3ccccc3Oc3ccccc32)CC1` here?
**A.** 13%

**Q.** With `C=CCn1c(O)c(C=NCCN(C)C)c(=O)[nH]c1=O` as the compound, how does the growth inhibition read?
**A.** 2.68%
